According to PubChem BioAssay (Tox21):
Inconclusive results are not listed. Entries that show only a call come without a potency. The source made the active and inactive calls. Calls come from the whole dose curve; as a rule, active = well fitted inhibition curve with a large enough effect in the repeat runs; inconclusive = weak or mixed curves, or effect the other way; inactive = no such curve, though single readings can be large or run the other way.

Assay: qHTS assay to identify small molecule antagonists of the retinoic acid receptor (RAR) signaling pathway (AID 1159552; note: nearly all actives have a fitted effect of over 50% in size)
Conditions: C3RL4 RARE luciferase reporter, retinol-stimulated, 6 h; series mostly up to 92.4 µM
Description: National Center for Advancing Translational Sciences [NCATS]
NIH Chemical Genomics Center [NCGC]
U.S. Environmental Protection Agency [EPA]
National Institutes of Environmental Health Sciences [NIEHS]
National Toxicology Program [NTP]
U.S. Food and Drug Administration [FDA]
All-trans Retinoic acid (atRA) is the potent natural metabolite of retinol and plays an important role in normal embryonic development and maintenance of cellular phenotype in adult animals. atRA is the activating ligand for the retinoic acid receptors (RARs) which form heterodimers with retinoid X receptors (RXRs) on the retinoic acid response element (RARE). Through activation of the RAR/RXRs nuclear receptors, atRA regulates the transcription of a large number of protein-coding genes and regulatory RNAs. Intracellular levels of atRA are controlled by the retinol signaling pathway (RSP) that regulates the biosynthesis and catabolism of atRA to maintain physiological levels. Chemicals that interfere with the RSP can cause abnormal intracellular levels of atRA and therefore are potential developmental toxicants. To assess compounds for the potential adverse effect on embryonic development through interfering with retinol signaling, a cell-based RARE luciferase reporter gene assay was used. C3RL4 cell line (OARSA/CFSAN/FDA, Laurel, MD) was used to screen Tox21 10K compound library for identifying inhibitors of the RSP.
Tox21 Assay Protocol Summary:
C3RL4 cells were seeded at 1,000/well in 4 uL of assay medium into white solid 1,536-well tissue culture plates (Greiner Bio-One North America Inc. Monroe, NC) using a Multidrop Combi (Thermo Scientific, Waltham, MA) dispenser. After incubation at 37 C and 5% CO2 for an overnight, 23 nL of compounds dissolved in DMSO, positive control or DMSO only were transferred by a Pintool station (Kalypsys, San Diego, CA). One ul of 1 uM (final concentration) of Retinol was added right after the compound addition by using a Flying Reagent Dispenser (FRD) (Aurora Discovery, San Diego, CA). After 6 hr incubation at 37 C and 5% CO2, 5 uL of Amplite Luciferase reagent (AAT Bioquest Inc. Sunnyvale, CA) was added to each assay plate using an FRD. Luminescence was quantified on a ViewLux plate reader (PerkinElmer, Waltham, MA) after 30 min incubation at room temperature.
Potency is the fitted concentration of half-maximal effect.

Structure (SMILES)	Potency	activity, negative = inhibition
Cc1cc(F)ccc1-c1cc(N2CC[C@@H](O)[C@H]2CO)ncc1N(C)C(=O)C(C)(C)c1cc(C(F)(F)F)cc(C(F)(F)F)c1	42.6 µM (active)	–
C[C@H]1O[C@@H](O[C@H]2CC[C@@]3(C)[C@H](CC[C@@H]4[C@@H]3C[C@@H](O)[C@]3(C)[C@@H](C5=CC(=O)OC5)CC[C@]43O)C2)C[C@H](O)[C@@H]1O[C@H]1C[C@H](O)[C@H](O[C@H]2C[C@H](O)[C@H](O[C@@H]3O[C@H](CO)[C@@H](O)[C@H](O)[C@H]3O)[C@@H](C)O2)[C@@H](C)O1	inactive	–
CCOC(=O)C1=NN(c2ccc(Cl)cc2Cl)C(C)(C(=O)OCC)C1 (stereo not given)	inactive	–
COc1cc(C(C)C)ccc1C	–	191% [at 19 µM] (inactive)
O=C(Nc1ccccc1)c1cc(Cl)ccc1O	inactive	–
CC/C(=C(/c1ccc(O)cc1)c1ccc(OCCN(C)C)cc1)c1ccccc1	18 µM (active)	–
CC(C=O)c1ccccc1 (stereo not given)	inactive	–
O=C1C=CC(=O)N1c1cccc(N2C(=O)C=CC2=O)c1	10.9 µM (active)	–
CCN(CC)c1ccc2c(c1)Oc1cc(N(CC)CC)ccc1C21OC(=O)c2ccccc21	inactive	–
O=C1CCC/C=C\CCCCCCCCCC1	inactive	–
O=C(c1ccccc1)c1ccc(Cl)cc1	inactive	–
NCc1cccc(C2CCN(C(=O)c3ccc(C#Cc4ccccc4F)o3)CC2)c1	54.5 µM (active)	–
CN1CC[C@H](c2c(O)cc(O)c3c(=O)cc(-c4ccccc4Cl)oc23)[C@H](O)C1	0.0668 µM (active)	–
CC1(C)[C@H]2CC[C@]1(C)C(=O)C2	inactive	–
C=Cc1ccncc1	inactive	–
CN1CCN(c2ccccc2/C=C2\SCCN(c3ccc(Cl)c(Cl)c3)C2=O)CC1	48.6 µM (active)	–
CCC(C)(C)c1ccc(CC(C)CN2C[C@@H](C)O[C@@H](C)C2)cc1 (stereo not given in full)	inactive	–
CCCCCCCCc1ccc(Nc2ccc(CCCCCCCC)cc2)cc1	inactive	–
CC(C)(C)c1ccc(OC2CCCCC2O)cc1 (stereo not given)	inactive	–
Clc1ccc2c(Cl)ccnc2c1	inactive	–

Structure (SMILES)	Potency	activity, negative = inhibition
CCOc1ccc([N+](=O)[O-])cc1	inactive	–
CC1=C(/C=C/C(C)=C/C=C/C(C)=C\C(=O)O)C(C)(C)CCC1	inactive	–
Nc1c(Br)cc([N+](=O)[O-])cc1Br	inactive	–
Nc1cccnc1N	inactive	–
CCCCCCCCCCCCN1CCCC1=O	inactive	–
Cc1cccc2c1ccc1ccccc12	inactive	–
CCCCCCCCCCCC(=O)Cl	inactive	–
CCOC=C(C(=O)OCC)C(=O)OCC	inactive	–
O=C1OC2(c3ccccc31)c1ccc(O)c(Br)c1Oc1c2ccc(O)c1Br	inactive	–
c1ccc2cc3c4ccccc4c4ccccc4c3cc2c1	inactive	–
Cc1cc(C)c(O)c(C(C)(C)C)c1	inactive	–
O=C1c2ccccc2C(=O)c2c(Cl)cccc21	inactive	–
CC/C=C\C/C=C\C/C=C\CCCCCCCC(=O)OC	inactive	–
CC(Cc1ccc(O)c(O)c1)C(C)Cc1ccc(O)c(O)c1 (stereo not given)	inactive	–
Cc1ccc(S(=O)(=O)C(I)I)cc1	9.69 µM (active)	–
Cc1ccc(C2OC[C@@H]3OC(c4ccc(C)cc4)O[C@H]([C@H](O)CO)[C@@H]3O2)cc1 (stereo not given in full)	inactive	–
N#CCCOCCC#N	inactive	–
CCOC(=O)OC(=O)OCC	inactive	–
O=C1OC(=O)c2cc(-c3ccc4c(c3)C(=O)OC4=O)ccc21	inactive	–
CCCCCN=C(N)N/N=C/c1c[nH]c2ccc(OC)cc12	13.3 µM (active)	–
